Screens: PubChem, National Center for Advancing Translational Sciences (NCATS)
The list is not random: actives were taken first. Their share in the collection is about 7.8%.
VACV mCherry inh – vaccinia inhibition (mCherry reporter). Potency, µM (highest dose often 36.5 µM), most hits filed as inhibitors. 310,000 tested, 0.63% active. Vaccinia virus mCherry reporter infection, fluorescence; calls by dose curve; tested in A549 cells; note: nearly all actives have a fitted effect of over 35% in size
HCMV antiviral – inhibitors of human cytomegalovirus; HFF cells, HCMV-luciferase reporter, 72 h; active compounds read low; activity change, negative = inhibition, % at 57.5 µM; 410,000 tested, 4.5% active; AID 1259415; in the data active = activity change below about -60%; inconclusive = no clear call, values can overlap the other calls; inactive = above about -39%
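HFF cells seeded 16 h at 37C, treated with compounds, infected with luciferase-reporter HCMV at MOI 1 PFU/cell; luciferase read at 72 h post infection, normalized to buffer-only and Salinomycin controls.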
HCV inh – HCV inhibition | Huh7.5.1 HCVcc-Cre infection, luciferase reporter, 44 h | Potency, µM (highest dose often 41.8 µM), hits mostly inhibitors | 340,000 tested, 3.4% active; active = well fitted inhibition curve with a large enough effect; inconclusive = small, poorly fitted or top-dose-only effect, or another doubt; inactive = no such curve, though single readings can be large or run the other way
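Seed cells (1,000/well) for 4 h; treat with compound and infect with HCVcc-Cre, moi about 0.5. Incubate 44 h, then detect luciferase activity.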
MARV entry inh – inhibitors of Marburg virus binding or cell entry. Marburg virus pseudotyped entry inhibition, cell reporter. Potency, µM (doses to about 37.8 µM), most hits filed as inhibitors. 300,000 tested, 1.8% active; calls by dose curve; tested in HEK293 cells
Vaccinia Venus – vaccinia inhibition (Venus reporter); Vaccinia virus Venus reporter expression, fluorescence; Potency, µM (doses to about 36.5 µM), most hits filed as inhibitors; 330,000 tested, 0.46% active; calls by dose curve; tested in A549 cells; note: nearly all actives have a fitted effect of over 30% in size
LASV entry inh – inhibitors of Lassa virus binding or cell entry | Lassa virus pseudotype entry inhibition, cell reporter | Potency, µM (series often up to 37.9 µM), actives largely listed as inhibitors | 300,000 tested, 1.2% active; calls by dose curve; tested in HEK293 cells; note: nearly all actives have a fitted effect of over 50% in size
Large screens that a line does not name were inactive; ! = not confirmed by another sample.

Cn1cc([N+](=O)[O-])c(C(=O)Nc2cc(Oc3ccccc3)cc([N+](=O)[O-])c2)n1	VACV mCherry inh 14.1µM, HCMV antiviral -99.4, HCV inh inconclusive, MARV entry inh inconclusive, Vaccinia Venus inconclusive, LASV entry inh inconclusive
COc1ccc(CNC(=O)c2cc3c(=O)n(C)c4ccccc4c3n2C)c(OC)c1	LASV entry inh inconclusive (no result: HCV inh)
NS(=O)(=O)C#Cc1ccccc1	MARV entry inh inconclusive, LASV entry inh 5.8µM (no result: VACV mCherry inh, HCMV antiviral, HCV inh, Vaccinia Venus)
Oc1c(C(c2ccccn2)N2CCC(Cc3ccccc3)CC2)cc(Cl)c2cccnc12 (centres undefined)	VACV mCherry inh inconclusive, HCMV antiviral -89.5, HCV inh 17.8µM, MARV entry inh inconclusive, Vaccinia Venus inconclusive, LASV entry inh inconclusive
O=C(Nc1cc2c3c(c1)CC(=O)N3CCC2)c1ccccc1Br	HCV inh 10µM
COc1ccccc1N1CCN(CC2CN3C(=O)N(C)c4ccccc4C3=N2)CC1 (centres undefined)	none (no result: HCMV antiviral, HCV inh, MARV entry inh, LASV entry inh)
Cc1ccc(-c2nc3scc(CCNS(=O)(=O)c4c(C)noc4C)n3n2)cc1	none (no result: HCV inh, MARV entry inh)
CN(CC1CCCCC1)[C@@H]1CC[C@@]23CCCN2C(=O)CCC[C@H]3[C@H]1Cc1ccccc1	none (no result: VACV mCherry inh, HCV inh, MARV entry inh, Vaccinia Venus, LASV entry inh)
COC(=O)c1ccc(CN2C(=O)[C@]3(O[C@H](C)CC4=CCCC43)c3c(Br)cccc32)cc1 (some centres undefined)	none (no result: VACV mCherry inh, HCMV antiviral, HCV inh, Vaccinia Venus, LASV entry inh)
NNC(=O)c1cc2c(N3CCC(Cc4ccccc4)CC3)ncnc2s1	HCMV antiviral inconclusive, HCV inh inconclusive, LASV entry inh 10µM
Cc1ccccc1-c1nc(CN2CCC(C(=O)NCCCN3CCCC(C)C3)CC2)c(C)o1 (centres undefined)	HCMV antiviral -63.4, HCV inh 5.01µM, MARV entry inh inconclusive, LASV entry inh inconclusive
CC(=O)c1c(C)[nH]c(C(=O)OCc2ccc(F)cc2Cl)c1C	HCMV antiviral -68, HCV inh inconclusive, MARV entry inh inconclusive
O=c1c2ccccc2n(Cc2cccc(F)c2)c(=O)n1Cc1ccccc1Cl	none (no result: HCV inh)
Cc1cccc(-n2nnnc2S(C)(=O)=O)c1	HCMV antiviral -108, LASV entry inh inconclusive (no result: HCV inh, MARV entry inh)
O=C(Nc1nc(-c2ccccc2)cs1)c1cccc([N+](=O)[O-])c1	HCV inh 12.6µM (no result: VACV mCherry inh, Vaccinia Venus)
COc1ccc(NC(=S)NC(NC(=O)c2ccccc2Cl)C(Cl)(Cl)Cl)c([N+](=O)[O-])c1 (centres undefined)	HCMV antiviral inconclusive, HCV inh inconclusive, MARV entry inh inconclusive
CN(C)S(=O)(=O)c1cccc(NC(=O)c2ccc(N3CCOCC3)c([N+](=O)[O-])c2)c1	VACV mCherry inh inconclusive, HCMV antiviral -70.9, HCV inh inconclusive, MARV entry inh inconclusive, LASV entry inh inconclusive
CCOc1ccc(NC(=O)C2CCN(c3nc4ccccc4[nH]3)CC2)cc1	none (no result: HCV inh, MARV entry inh)
COc1ccc(C(=O)NC2CC(=O)N(c3ccc4c(c3)OCCO4)C2)cc1 (centres undefined)	none (no result: HCV inh, MARV entry inh)
C[C@@H]1CC[C@H]2C(=O)N(Cc3ccc(Cl)cc3)C[C@H](O)CN2[C@@H]1c1ccc(Br)cc1	none (no result: VACV mCherry inh, HCMV antiviral, HCV inh, Vaccinia Venus, LASV entry inh)
Cc1ccc([N+](=O)[O-])c(OCCN2CCCCCC2)c1	HCMV antiviral -78, MARV entry inh inconclusive (no result: VACV mCherry inh, Vaccinia Venus)
COc1ccc(N(C)C(=O)c2cc(S(=O)(=O)N3CCc4ccccc43)cn2C)c(OC)c1	LASV entry inh inconclusive (no result: HCV inh, MARV entry inh)
O=C(c1cc(S(=O)(=O)N2CCCC2)c[nH]1)N1CCN(c2cccc(Cl)c2)CC1	VACV mCherry inh inconclusive, HCMV antiviral -102, Vaccinia Venus inconclusive (no result: HCV inh, MARV entry inh)
CCCCCn1c(=O)[nH]c2cc(C(=O)N3CCN(c4cccc(C(F)(F)F)c4)CC3)ccc2c1=O	none (no result: HCV inh)
Cc1cc2c(cc1C)C(c1ccccc1OC(C)C)CC(=O)N2 (centres undefined)	VACV mCherry inh inconclusive, HCV inh 8.91µM, MARV entry inh 1µM, LASV entry inh inconclusive
COC(=O)[C@]1(C#N)[C@@H](c2ccccc2)C(=O)N(Cc2ccc(Cl)cc2)[C@@H]1c1ccc(OC)cc1	none (no result: VACV mCherry inh, HCV inh, MARV entry inh, Vaccinia Venus, LASV entry inh)
CCCCC(=O)N1CCN(c2nc3ccc(Br)cc3s2)CC1	HCV inh 11.2µM, LASV entry inh inconclusive
C/C=C(\C)C(=O)N[C@@H](c1ccccc1)[C@@H](O)C(=O)O[C@H]1C[C@@]2(O)[C@@H](OC(=O)c3ccccc3)C3[C@](C)(C(=O)[C@H](OC(C)=O)C(=C1C)C2(C)C)[C@H](O)C[C@H]1OC[C@@]31OC(C)=O (some centres undefined)	HCV inh inconclusive (no result: MARV entry inh, LASV entry inh)
Cc1ccc(-n2ncc(C(=O)NCCN3CCc4ccccc4C3)c2C2CCN(C(=O)OC(C)(C)C)CC2)cc1C	none (no result: HCV inh, MARV entry inh)
C1COC(NC(C2CC2)C2CC2)=N1	MARV entry inh 11µM!
O=C(Nc1ccc(N2CCCCC2)c(Cl)c1)c1ccc(N2CCOCC2)c([N+](=O)[O-])c1	HCMV antiviral -80.4, HCV inh inconclusive, MARV entry inh inconclusive, Vaccinia Venus inconclusive, LASV entry inh inconclusive
Nc1cc(N)cc(N)c1	none (no result: HCMV antiviral, HCV inh, MARV entry inh, LASV entry inh)
CCCN1C2CCCC1CC(NC(=S)Nc1ccc(OC)cc1)C2 (centres undefined)	HCMV antiviral -64 (no result: VACV mCherry inh, MARV entry inh, Vaccinia Venus, LASV entry inh)
COc1ccccc1-c1cc2c(c(OC)c1)OCCN(C(=O)Cn1nc(-c3ccccc3)c3ccccc3c1=O)C2	none (no result: HCMV antiviral, HCV inh, MARV entry inh, LASV entry inh)
Cc1cccc(C(=O)Nc2nnc(S(=O)(=O)N(C)Cc3ccc(Cl)cc3)s2)c1	HCMV antiviral inconclusive (no result: HCV inh, MARV entry inh)
CC(=O)c1c(C)[nH]c(C(=O)OCC(=O)NCCc2ccc(F)cc2)c1C	HCV inh inconclusive (no result: VACV mCherry inh, Vaccinia Venus)
CNc1nc2cnc(-c3cc(OC)c(OC)c(OC)c3)cc2n1Cc1ccccc1	none (no result: VACV mCherry inh, HCV inh, MARV entry inh, Vaccinia Venus, LASV entry inh)
CCOC(=O)c1c(NC(=O)CN2C(=O)NC(C)(c3ccc(Cl)cc3)C2=O)sc(C(=O)NC)c1C (centres undefined)	HCV inh 14.1µM, MARV entry inh inconclusive, Vaccinia Venus inconclusive, LASV entry inh inconclusive
CCn1nnc2cc(C(=O)Nc3cc(C)ccc3C)ccc21	none (no result: HCV inh, MARV entry inh)
NCCCS(=O)(=O)O	HCMV antiviral inconclusive, HCV inh 5.62µM!, MARV entry inh 8.2µM!, LASV entry inh inconclusive
O=C(N/N=C/c1ccco1)c1cc(-c2ccccc2)nc2ccccc12	VACV mCherry inh inconclusive
CC1CC2C(C(O)CC3(C)C2CCC3(O)C(=O)CO)C2(C)C=CC(=O)C=C12 (centres undefined)	none
Cc1nn2c(=O)cc(COC(=O)c3ccc(NC(=O)c4cccc(Br)c4)cc3)nc2s1	none (no result: HCV inh, MARV entry inh)
COC(=O)c1oc2ccc(Br)cc2c1NC(=O)CCN1CCOCC1	MARV entry inh inconclusive (no result: VACV mCherry inh, Vaccinia Venus)
CN(C)S(=O)(=O)c1ccc(Cl)c(NC(=O)CN2CCN(Cc3ccc4c(c3)OCO4)CC2)c1	HCMV antiviral -60, HCV inh inconclusive (no result: VACV mCherry inh, MARV entry inh, Vaccinia Venus, LASV entry inh)
Cc1cc(C)cc(NC(=O)CN2CCC(NC(=O)c3cccc(F)c3)CC2)c1	Vaccinia Venus inconclusive
Cc1ccc(S(=O)(=O)CCC(=O)Nc2nnc(-c3cccs3)o2)cc1	VACV mCherry inh 10µM, Vaccinia Venus inconclusive, LASV entry inh inconclusive
CCOc1ccc(CCn2c(-c3ccco3)nc3ccccc3c2=O)cc1OCC	HCMV antiviral -76, HCV inh 7.1µM, MARV entry inh 2.3µM, LASV entry inh 6.5µM (no result: VACV mCherry inh, Vaccinia Venus)
COc1ccc(-c2[nH]c(-c3ccc(O)cc3)nc2-c2ccccc2)cc1	MARV entry inh inconclusive, LASV entry inh inconclusive (no result: HCV inh)
CC(CCC(C)C(C)(C)C)[C@@H]1CC[C@H]2C3C[C@H](OS(O)(=S)=S)[C@H]4C[C@H](OS(O)(=S)=S)[C@@H](OS(O)(=S)=S)C[C@]4(C)[C@H]3CC[C@]12C (some centres undefined) (tested in a mixture with another compound)	HCV inh 2.51µM, Vaccinia Venus inconclusive (no result: HCMV antiviral, MARV entry inh, LASV entry inh)
